In PubChem BioAssay (Tox21):
Results filed as inconclusive are left out. Activity calls are given as the source filed them. Unless noted, calls come from the whole dose curve; as a rule, active = well fitted curve in the direction sought with a large enough effect in the repeat runs; inconclusive = weak or mixed curves; inactive = no such curve, though single readings can be large; an effect the other way counts as inactive or inconclusive.

Experiments:
[1] = qHTS assay to identify small molecule agonists of the vitamin D receptor (VDR) signaling pathway - cell viability counter screen (AID 743224); note: nearly all actives have a fitted effect of over 50% in size
Summary of the method: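 VDR-bla cells, 4 h after plating, exposed to compounds for 16 h at 37C; viability then read in the same wells as CellTiter-Glo luminescence after 30 min at room temperature, following the bla FRET read.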

[2] = qHTS assay to identify small molecule antagonists of the vitamin D receptor (VDR) signaling pathway - cell viability counter screen (AID 743225); note: nearly all actives have a fitted effect of over 50% in size
Summary of the method: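 Parallel cytotoxicity test: VDR-UAS-bla HEK 293T, 3 nM (final) 1-alpha,25-dihydroxyvitamin D3 with test compound, 16 h, 37C. Endpoint is CellTiter-Glo luminescence in the same wells.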

[3] = qHTS assay to identify small molecule agonists of the NFkB signaling pathway (AID 1159509; active = well fitted curve in the direction sought with a large enough effect in the signal ratio in the repeat runs, not every such curve was filed as active; the % refers to the signal ratio)
Summary of the method: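 ME-180 NFkB-bla, 2,000 cells/well, overnight plating; cpd pinned in DMSO, 5 h 37 C; B/G FRET substrate 1.5 h RT; ex 405, em 460/530 nm.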

[4] = qHTS assay to identify small molecule agonists of the NFkB signaling pathway - cell viability counter screen (AID 1159515; calls by dose curve; note: nearly all actives have a fitted effect of over 55% in size)
Summary of the method: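 NFkB-bla ME-180 cells, 2,000/well, plated overnight at 37 C; compound added for 5 hr at 37 C. Viability read in the same wells as the bla reporter, by CellTiter-Glo luminescence after 30 min at room temperature.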

[5] = qHTS assay to identify small molecule agonists of the endoplasmic reticulum stress response signaling pathway (AID 1159516; active = well fitted activation curve with a large enough effect in the signal ratio in the repeat runs, not every such curve was filed as active; the % refers to the signal ratio)
Summary of the method: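 CellSensor ESRE-bla HeLa cells, 1,500 per well, plated overnight, then exposed to compounds for 5 hr at 37 C. Beta-lactamase reporter read with LiveBLAzer B/G FRET substrate after 2 hr at room temperature, 405 nm excitation, 460 and 530 nm emission.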

[6] = qHTS assay to identify small molecule agonists of the endoplasmic reticulum stress response signaling pathway - cell viability counter screen (AID 1159517; calls by dose curve;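 note: HeLa cells carrying an ER stress response element beta-lactamase reporter; nearly all actives have a fitted effect of over 50% in size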)
Summary of the method: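 CellTiter-Glo was added to wells already read for beta-lactamase FRET, and luminescence was recorded 30 min later. Cells: ESRE-bla HeLa, 1,500 per well, compound exposure 5 hr at 37 C.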

[7] = qHTS assay to identify small molecule antagonists of the retinoid-related orphan receptor gamma (ROR-gamma) signaling pathway - cell viability counter screen (AID 1159520); note: nearly all actives have a fitted effect of over 50% in size
Summary of the method: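 Tet-on ROR gamma CHO cells (1,000/well) were plated 4 hr, given compounds in DMSO for 2 hr at 37 C, then induced with 1 uM final doxycycline for 16 hr. Viability was read as ATP by CellTiter-Glo luminescence after 30 min.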

[8] = molecular target: Nuclear receptor ROR-gamma (Homo sapiens) (UniProt P51449); test: qHTS assay to identify small molecule antagonists of the retinoid-related orphan receptor gamma (ROR-gamma) signaling pathway (AID 1159521)
Summary of the method: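 Decreased RORE-driven luciferase luminescence indicates antagonism. Tet-on RORγ CHO cells received compound, then 1 uM final doxycycline 2 h later; signal read after 16 h incubation.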

[9] = qHTS assay to identify small molecule agonists of the AP-1 signaling pathway (AID 1159526; calls by dose curve)
[10] = molecular target: Retinoic acid receptor RXR-alpha (Homo sapiens) (UniProt P19793); test: qHTS assay to identify small molecule agonists of the RXR signaling pathway (AID 1159527; calls by dose curve; note: nearly all actives have a fitted effect of over 35% in size)
Chain of Retinoic acid receptor RXR-alpha (Homo sapiens) (P19793 whole entry, looked up): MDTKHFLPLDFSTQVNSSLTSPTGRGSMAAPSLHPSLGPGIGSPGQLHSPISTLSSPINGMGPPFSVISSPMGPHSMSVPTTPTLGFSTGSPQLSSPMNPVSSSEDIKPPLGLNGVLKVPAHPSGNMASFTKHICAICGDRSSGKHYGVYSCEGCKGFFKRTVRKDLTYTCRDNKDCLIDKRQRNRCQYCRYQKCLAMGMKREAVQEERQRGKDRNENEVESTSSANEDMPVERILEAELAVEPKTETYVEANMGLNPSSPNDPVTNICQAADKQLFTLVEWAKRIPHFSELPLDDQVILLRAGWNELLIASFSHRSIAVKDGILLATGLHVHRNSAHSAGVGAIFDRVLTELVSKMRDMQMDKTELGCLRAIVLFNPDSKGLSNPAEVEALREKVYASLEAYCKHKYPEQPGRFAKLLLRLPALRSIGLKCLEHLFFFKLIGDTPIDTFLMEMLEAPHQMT
Summary of the method: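 16 hr incubation of compound-treated RXR-alpha-UAS-bla HEK 293T cells (2% charcoal-stripped FBS, 37 C) preceded a 2 hr room-temperature LiveBLAzer FRET substrate step and blue/green fluorescence measurement.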

[11] = qHTS assay to identify small molecule agonists of the RXR signaling pathway - cell viability counter screen (AID 1159529)
Summary of the method: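 In this parallel viability measure, GeneBLAzer RXR-alpha HEK 293T cells (2% charcoal-stripped FBS) were given a 5 hr preincubation, treated with compounds 16 hr at 37 C, and read by CellTiter-Glo luminescence.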

[12] = qHTS assay to identify small molecule antagonists of the retinoid acid receptor (RAR) signaling pathway - cell viability counter screen (AID 1159551); note: nearly all actives have a fitted effect of over 35% in size
Summary of the method: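 C3RL4 RARE-luciferase cells, 1,000/well, incubated overnight, then dosed with compound plus 1 uM retinol (final). After 6 hr at 37 C, viability read by CellTiter-Glo ATP luminescence following 30 min at room temperature.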

[13] = qHTS assay to identify small molecule antagonists of the retinoic acid receptor (RAR) signaling pathway (AID 1159552; note: nearly all actives have a fitted effect of over 50% in size)
Summary of the method: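 C3RL4 RARE-luc cells, overnight plating; retinol 1 uM final added right after compound; 6 hr 37 C; luciferase read at 30 min RT.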

[14] = qHTS assay to identify small molecule agonists of the retinoic acid receptor (RAR) signaling pathway (AID 1159553); conditions: C3RL4 RARE luciferase reporter, agonist, 6 h; activation: at 73.3 µM (top of the series) unless noted
Summary of the method: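 C3RL4 RARE-luciferase cells were seeded at 1,000/well and grown overnight at 37 C, then exposed to compounds for 6 hr at 37 C, 5% CO2. Luciferase reagent was added and luminescence was read after 30 min at room temperature.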

[15] = qHTS assay to identify small molecule antagonists of the estrogen related receptor (ERR) signaling pathway from Tox21 library - cell viability counter screen (AID 1224834); note: nearly all actives have a fitted effect of over 30% in size
Summary of the method: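 ERR reporter cells, 2,000 per well, rested 6 h, then exposed to compound in DMSO for 17.5 hours at 37 C. Viability read as fluorescence after 30 min with CellTiter-Fluor.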

[16] = molecular target: Luciferin 4-monooxygenase (Photinus pyralis) (UniProt P08659); test: qHTS assay to identify small molecule inhibitors of firefly luciferase (AID 1224835); note: nearly all actives have a fitted effect of over 25% in size
Chain of Luciferin 4-monooxygenase (Photinus pyralis) (P08659 whole entry, looked up): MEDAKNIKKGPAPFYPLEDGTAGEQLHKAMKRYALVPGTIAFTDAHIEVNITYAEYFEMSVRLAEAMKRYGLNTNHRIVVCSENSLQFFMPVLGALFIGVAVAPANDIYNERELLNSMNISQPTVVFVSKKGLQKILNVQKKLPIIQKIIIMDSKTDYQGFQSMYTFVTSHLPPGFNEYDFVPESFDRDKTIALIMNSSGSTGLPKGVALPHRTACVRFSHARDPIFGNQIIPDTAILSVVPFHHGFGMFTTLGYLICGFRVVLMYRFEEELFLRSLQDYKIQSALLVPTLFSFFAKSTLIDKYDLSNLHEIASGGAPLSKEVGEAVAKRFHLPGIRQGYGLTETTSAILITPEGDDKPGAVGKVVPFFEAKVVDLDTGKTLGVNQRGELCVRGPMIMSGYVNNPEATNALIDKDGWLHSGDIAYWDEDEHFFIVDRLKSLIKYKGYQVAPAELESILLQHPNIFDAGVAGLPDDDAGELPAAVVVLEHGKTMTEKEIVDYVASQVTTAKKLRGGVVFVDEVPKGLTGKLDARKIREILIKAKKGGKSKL
Summary of the method: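 Quantitative HTS format; KM concentrations of both substrates. Purified P. pyralis FLuc activity quantified from luminescence images.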

[17] = qHTS assay to identify small molecule agonists of the constitutive androstane receptor (CAR) signaling pathway - cell viability counter screen (AID 1224836); note: nearly all actives have a fitted effect of over 45% in size
Summary of the method: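 Using CellTiter-Fluor, viability of HepG2 cells harbouring hCAR and CYP2B6-2.2kb was measured following 23 h incubation with a 15-concentration compound series plus PK11195 (0.75 uM final).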

[18] = qHTS assay to identify small molecule agonists of the AP-1 signaling pathway - cell viability counter screen (AID 1159525; calls by dose curve; note: nearly all actives have a fitted effect of over 55% in size)
Summary of the method: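 ME-180 AP-1-bla, 2500 cells/well, Opti-MEM + 0.5% dialyzed FBS; overnight 37 °C; cpd 15-pt titration, 5 h 37 °C; CellTiter-Glo 30 min RT; luminescence read; normalised to TOAB and DMSO controls.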

Measured: Potency

CCOP(=S)(OCC)SCCSCC
not listed: [18]
inactive: all other assays above

O=Cc1cccc(Oc2ccccc2)c1
not listed: [2] | [8] | [16]
inactive: all other assays above

CCc1cccc(C)c1N(C(=O)CCl)C(C)COC (stereo not given)
not listed: [8] | [16] | [17]
inactive: all other assays above

Clc1cccc(Cl)c1Cl
not listed: [2] | [16] | [17]
inactive: all other assays above

c1ccc(-c2ccccc2)cc1
not listed: [18]
inactive: all other assays above

CC(Br)C(=O)O (stereo not given)
not listed: [8] | [16]
inactive: all other assays above

Clc1ccc(Cl)cc1
not listed: [17]
inactive: all other assays above

C#CC(C)(C)NC(=O)c1cc(Cl)cc(Cl)c1
inactive: all assays above
